Measurements reported in PubChem BioAssay (EPA / NIEHS).
Several values for one entry are separate records, joined by “and”; a condition that tells them apart may be missing. Equal values may be shown once. Results filed as inconclusive are left out. Activity calls are given as the source filed them. Rule for the calls, unless noted: active = hit-call score of the fitted dose curve at least 0.9, where 1 is the maximum; inactive = score below 0.9.

Key:
[1] = biological target: Glucocorticoid receptor (Homo sapiens) (UniProt P04150); experiment: ATG_GR_TRANS: Attagene TRANS-FACTORIAL HepG2 Assay for human Glucocorticoid Receptor (GR) (AID 2282978; active = hit-call score of the fitted dose curve at least 0.9, where 1 is the maximum;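 note: activators score as hits since higher reporter transcript over DMSO is fitted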); conditions: HepG2 Attagene TRANS GR reporter, mRNA transcription
Sequence of Glucocorticoid receptor (Homo sapiens) (P04150 whole entry, looked up, the tested form may be a part): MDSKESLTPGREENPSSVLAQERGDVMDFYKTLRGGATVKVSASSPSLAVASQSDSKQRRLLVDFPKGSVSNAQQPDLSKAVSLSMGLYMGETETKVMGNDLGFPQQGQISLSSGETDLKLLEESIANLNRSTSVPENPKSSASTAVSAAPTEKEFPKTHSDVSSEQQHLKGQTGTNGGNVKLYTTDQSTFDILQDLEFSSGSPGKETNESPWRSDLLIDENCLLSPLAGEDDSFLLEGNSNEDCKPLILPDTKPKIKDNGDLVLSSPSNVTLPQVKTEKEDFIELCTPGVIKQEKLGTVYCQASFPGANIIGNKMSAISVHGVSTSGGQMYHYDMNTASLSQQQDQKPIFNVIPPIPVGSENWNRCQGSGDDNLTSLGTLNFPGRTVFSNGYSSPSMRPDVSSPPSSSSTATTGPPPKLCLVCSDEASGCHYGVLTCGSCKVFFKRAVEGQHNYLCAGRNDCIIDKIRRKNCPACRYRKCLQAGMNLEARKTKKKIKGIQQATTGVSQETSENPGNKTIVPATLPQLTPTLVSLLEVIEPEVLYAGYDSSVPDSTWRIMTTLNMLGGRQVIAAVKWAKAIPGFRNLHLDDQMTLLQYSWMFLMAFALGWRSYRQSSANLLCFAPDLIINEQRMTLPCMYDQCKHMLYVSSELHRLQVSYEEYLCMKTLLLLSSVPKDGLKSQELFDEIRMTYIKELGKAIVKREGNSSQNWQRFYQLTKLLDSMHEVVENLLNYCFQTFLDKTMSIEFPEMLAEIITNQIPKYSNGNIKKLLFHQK
In short: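 Exogenous NR-GAL4 fusion activity was assessed through induced GAL4-UAS reporter transcripts in transfected human HepG2 cells, quantified after 24 h by RT-PCR and fluorescent capillary electrophoresis with DMSO as baseline.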

[2] = biological target: Oxysterols receptor LXR-alpha (Homo sapiens) (UniProt Q13133); experiment: ATG_LXRa_TRANS: Attagene TRANS-FACTORIAL HepG2 Assay for human Liver X Receptor alpha (LXRa) (AID 2282980; active = hit-call score of the fitted dose curve at least 0.9, where 1 is the maximum); conditions: HepG2 Attagene TRANS reporter, LXRa transactivation
Sequence of Oxysterols receptor LXR-alpha (Homo sapiens) (Q13133 whole entry, looked up, the tested form may be a part): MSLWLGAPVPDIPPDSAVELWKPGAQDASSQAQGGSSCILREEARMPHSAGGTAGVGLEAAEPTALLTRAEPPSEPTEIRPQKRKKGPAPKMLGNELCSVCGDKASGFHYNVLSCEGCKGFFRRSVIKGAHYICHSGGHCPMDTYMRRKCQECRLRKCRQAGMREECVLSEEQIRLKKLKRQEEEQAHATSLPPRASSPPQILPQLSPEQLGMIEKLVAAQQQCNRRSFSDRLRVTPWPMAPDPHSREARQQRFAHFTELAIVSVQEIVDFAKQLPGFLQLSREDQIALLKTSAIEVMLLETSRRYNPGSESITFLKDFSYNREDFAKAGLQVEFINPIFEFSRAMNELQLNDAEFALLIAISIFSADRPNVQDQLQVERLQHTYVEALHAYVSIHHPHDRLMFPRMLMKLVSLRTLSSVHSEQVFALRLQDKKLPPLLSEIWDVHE
In short: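 Chemical-induced reporter mRNA measured by RT-PCR with fluorescent labelling and capillary electrophoresis after 24 h dosing of transiently transfected HepG2 cells expressing exogenous NR-Gal4 chimeras; increases scored against DMSO baseline.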

[3] = ATG_M_06_TRANS: Attagene TRANS-FACTORIAL HepG2 Assay for M06 Transcription Factor (Internal Marker) (AID 2282983; active = hit-call score of the fitted dose curve at least 0.9, where 1 is the maximum); conditions: HepG2 Attagene TRANS M06 internal marker reporter
In short: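 Background-control reporter readout: after 24 h chemical exposure of transiently transfected HepG2 (GAL4-UAS reporter units), mRNA quantified by RT-PCR with fluorescent labeling and capillary electrophoresis. Gain-of-signal fitting against DMSO baseline.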

[4] = biological target: Transcriptional activator Myb (Homo sapiens) (UniProt P10242); experiment: ATG_Myb_CIS: Attagene CIS-FACTORIAL HepG2 Assay for human Myeloblastosis (Myb) Proto-Oncogene Transcription Factor (AID 2282986); conditions: HepG2 Attagene CIS-FACTORIAL Myb reporter transcription; actives raise or lower the signal
Sequence of Transcriptional activator Myb (Homo sapiens) (P10242 whole entry, looked up): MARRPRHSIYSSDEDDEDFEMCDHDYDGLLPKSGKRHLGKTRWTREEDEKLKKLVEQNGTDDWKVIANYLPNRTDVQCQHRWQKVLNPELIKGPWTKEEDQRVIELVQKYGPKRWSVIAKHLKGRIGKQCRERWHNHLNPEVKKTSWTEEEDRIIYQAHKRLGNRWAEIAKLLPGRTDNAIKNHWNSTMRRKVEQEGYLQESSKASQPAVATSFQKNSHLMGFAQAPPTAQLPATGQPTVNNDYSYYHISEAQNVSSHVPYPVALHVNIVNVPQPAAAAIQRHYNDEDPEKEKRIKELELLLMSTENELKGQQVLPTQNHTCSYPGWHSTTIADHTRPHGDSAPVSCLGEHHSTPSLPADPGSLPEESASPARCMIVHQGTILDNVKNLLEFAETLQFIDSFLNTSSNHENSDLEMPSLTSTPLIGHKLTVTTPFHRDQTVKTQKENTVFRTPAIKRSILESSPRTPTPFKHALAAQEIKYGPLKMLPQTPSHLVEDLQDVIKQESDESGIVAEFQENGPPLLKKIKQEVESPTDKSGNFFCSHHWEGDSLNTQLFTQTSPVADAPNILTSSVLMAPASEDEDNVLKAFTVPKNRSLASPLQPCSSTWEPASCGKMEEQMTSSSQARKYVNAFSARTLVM
In short: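 In this HepG2 transient-transfection format, cis-regulated reporter mRNA is quantified 24 h post-dosing by RT-PCR with capillary electrophoresis, fitted bidirectionally to DMSO baseline.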

[5] = biological target: Nuclear respiratory factor 1 (Homo sapiens) (UniProt Q16656); experiment: ATG_NRF1_CIS: Attagene CIS-FACTORIAL HepG2 Assay for human Nuclear Respiratory Factor 1 (NRF1) Orphan Gene (AID 2282987); conditions: HepG2 NRF1 cis-element reporter, Attagene multiplex; actives raise or lower the signal
Sequence of Nuclear respiratory factor 1 (Homo sapiens) (Q16656 whole entry, looked up): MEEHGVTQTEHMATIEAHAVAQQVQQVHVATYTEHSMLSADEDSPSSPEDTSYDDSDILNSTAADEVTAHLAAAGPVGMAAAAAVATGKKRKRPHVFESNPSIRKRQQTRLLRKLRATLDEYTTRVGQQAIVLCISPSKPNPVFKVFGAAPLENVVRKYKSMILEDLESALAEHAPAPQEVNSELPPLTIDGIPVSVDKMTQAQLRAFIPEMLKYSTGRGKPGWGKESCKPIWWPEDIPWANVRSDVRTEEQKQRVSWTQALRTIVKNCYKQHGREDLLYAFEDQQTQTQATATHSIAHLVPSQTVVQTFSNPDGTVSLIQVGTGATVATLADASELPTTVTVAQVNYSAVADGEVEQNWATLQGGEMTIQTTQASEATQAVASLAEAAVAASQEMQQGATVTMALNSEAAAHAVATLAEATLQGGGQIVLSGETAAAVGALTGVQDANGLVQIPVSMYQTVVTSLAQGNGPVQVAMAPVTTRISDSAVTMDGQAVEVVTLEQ
In short: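 Using DMSO as baseline, gain- or loss-of-signal was fitted for reporter mRNA levels in HepG2 cells transiently transfected with cis-regulated reporter units. Samples were taken 24 h after dosing and read by RT-PCR with capillary electrophoresis.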

[6] = ATG_NFI_CIS: Attagene CIS-FACTORIAL HepG2 Assay for human Nuclear Factor I (NFI) (AID 2282989); conditions: HepG2 cis-regulatory reporter, NFI response element transcription; actives raise or lower the signal
In short: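 Reporter transcription driven by endogenous transcription factors in HepG2 cells; 24 h treatment. Quantitation by labelled RT-PCR fragments on capillary electrophoresis, gain- or loss-of-signal relative to DMSO.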

[7] = biological target: Myc proto-oncogene protein (Homo sapiens) (UniProt P01106); experiment: ATG_Myc_CIS: Attagene CIS-FACTORIAL HepG2 Assay for human Myelocytomatosis (Myc) Proto-Oncogene Transcription Factor (AID 2282990); conditions: HepG2, Attagene cis-reporter transcription factor activity; actives raise or lower the signal
Sequence of Myc proto-oncogene protein (Homo sapiens) (P01106 whole entry, looked up): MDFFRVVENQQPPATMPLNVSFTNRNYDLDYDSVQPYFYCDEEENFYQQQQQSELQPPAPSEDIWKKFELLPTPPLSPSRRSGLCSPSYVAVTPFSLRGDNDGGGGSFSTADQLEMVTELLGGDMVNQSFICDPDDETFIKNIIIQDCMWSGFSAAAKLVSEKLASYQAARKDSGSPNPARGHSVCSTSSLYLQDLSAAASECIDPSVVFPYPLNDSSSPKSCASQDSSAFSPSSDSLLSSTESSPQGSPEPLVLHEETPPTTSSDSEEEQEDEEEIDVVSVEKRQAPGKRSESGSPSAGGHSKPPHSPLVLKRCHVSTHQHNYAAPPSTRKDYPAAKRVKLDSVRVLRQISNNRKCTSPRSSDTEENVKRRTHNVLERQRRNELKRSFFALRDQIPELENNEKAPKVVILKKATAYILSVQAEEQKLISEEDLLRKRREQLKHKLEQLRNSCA
In short: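 HepG2, transient MRTU transfection (cis promoters, endogenous TFs); 24 h dosing; TriZol RNA → oligo(dT) RT → PCR → 6-FAM primer extension → HpaI cut → CE. Bidirectional fit vs DMSO.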

[8] = ATG_NF_kB_CIS: Attagene CIS-FACTORIAL HepG2 Assay for human Nuclear Factor Kappa B (NF-kB) (AID 2282991); conditions: HepG2 Attagene cis-factorial NF-kB reporter mRNA; actives raise or lower the signal
In short: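 Endpoint from a 52-component multiplexed HepG2 reporter panel: cis-regulated transcription units transiently transfected, 24 h dosing, reporter mRNA quantified by RT-PCR and capillary electrophoresis, scored as increase or decrease against DMSO.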

[9] = ATG_NRF2_ARE_CIS: Attagene CIS-FACTORIAL HepG2 Assay for human Nuclear Factor Erythroid 2 Related Factor 2 (NFR2) response to Antioxidant Response Elements (ARE) (AID 2282992); conditions: HepG2 Attagene ARE/NRF2 reporter, transcription factor activity; actives raise or lower the signal
In short: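 Endogenous transcription factor activity read out as reporter transcript levels (RT-PCR plus capillary electrophoresis, fluorescence) in transiently transfected HepG2 cells. Measured at 24 h after dosing; gain or loss of signal fitted versus DMSO.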

[10] = ATG_Oct_MLP_CIS: Attagene CIS-FACTORIAL HepG2 Assay for human Octamer-Binding Transcription Factor (Oct) (AID 2282993); conditions: HepG2 Attagene cis-factorial Oct reporter, mRNA; actives raise or lower the signal
In short: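 Transfected HepG2 cells, 24 h treatment. Reporter mRNA quantified by RT-PCR–capillary electrophoresis; bidirectional fitting against DMSO.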

[11] = biological target: Cellular tumor antigen p53 (Homo sapiens) (UniProt P04637); experiment: ATG_p53_CIS: Attagene CIS-FACTORIAL HepG2 Assay for human p53 Transcription Factor (AID 2282994); conditions: HepG2 p53 cis-element reporter, Attagene mRNA; actives raise or lower the signal
Sequence of Cellular tumor antigen p53 (Homo sapiens) (P04637 whole entry, looked up): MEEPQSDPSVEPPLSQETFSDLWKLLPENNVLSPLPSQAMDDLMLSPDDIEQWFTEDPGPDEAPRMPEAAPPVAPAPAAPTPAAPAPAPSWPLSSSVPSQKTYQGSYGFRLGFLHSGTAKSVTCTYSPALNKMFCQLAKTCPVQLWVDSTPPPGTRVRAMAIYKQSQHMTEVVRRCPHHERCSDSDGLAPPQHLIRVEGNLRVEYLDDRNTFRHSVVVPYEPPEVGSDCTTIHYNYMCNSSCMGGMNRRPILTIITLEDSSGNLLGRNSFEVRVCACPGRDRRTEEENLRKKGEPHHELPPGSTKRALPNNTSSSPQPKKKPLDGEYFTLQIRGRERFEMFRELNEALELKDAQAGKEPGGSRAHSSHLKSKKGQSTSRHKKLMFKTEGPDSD
In short: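 Endogenous p53 activity read in transiently transfected HepG2 from a cis-element-driven reporter transcript after 24 h exposure. RNA reverse-transcribed, PCR-amplified, fluorescently labelled and sized by capillary electrophoresis; gain or loss fitted against DMSO baseline.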

[12] = BSK_3C_TissueFactor: BioMAP Diversity Plus: 3C Assay for Tissue Factor Biomarker Activity (AID 2282997); conditions: BioMAP 3C HUVEC, tissue factor biomarker readout; actives raise or lower the signal
In short: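 Tissue factor on primary human umbilical vein endothelium was read by ELISA 24 h after dosing, gain or loss relative to DMSO. Cytotoxicity ran alongside via SRB (0.1%, TCA-fixed, 560 nm).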

[13] = BSK_3C_uPAR: BioMAP Diversity Plus: 3C Assay for Urokinase-type plasminogen activator receptor (uPAR) Biomarker Activity (AID 2282998); conditions: BioMAP 3C HUVEC, uPAR biomarker ELISA; actives raise or lower the signal
In short: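 Readout: ELISA for surface uPAR. System: human umbilical vein endothelial primary cells, 24 h after chemical exposure. Analysis: bidirectional fit, DMSO baseline.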

[14] = BSK_3C_VCAM1: BioMAP Diversity Plus: 3C Assay for Vascular cell adhesion molecule 1 (VCAM1) Biomarker Activity (AID 2282999); conditions: BioMAP 3C HUVEC, VCAM1 ELISA, cytokine-stimulated; actives raise or lower the signal
In short: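 Activity fitted in both directions relative to DMSO, with ELISA measurement of the surface marker on primary HUVEC (3C) at 24 h post-treatment; parallel SRB staining (0.1% SRB, TCA-fixed, 560 nm) flagged overt cytotoxicity.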

[15] = BSK_4H_Eotaxin3: BioMAP Diversity Plus: 4H Assay for Eotaxin 3 Biomarker Activity (AID 2283000); conditions: primary human endothelial cells (HUVEC); actives raise or lower the signal
In short: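 Human umbilical vein endothelial cells (BSK_4H system) dosed with test chemical; Eotaxin-3 (CCL26) measured by ELISA 24 h after dosing. Bidirectional curve fitting relative to DMSO negative control as baseline.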

[16] = biological target: Bile acid receptor (Homo sapiens) (UniProt Q96RI1); experiment: ATG_FXR_TRANS: Attagene TRANS-FACTORIAL HepG2 Assay for Farnesoid X Receptor (FXR) (AID 2282979; active = hit-call score of the fitted dose curve at least 0.9, where 1 is the maximum;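 note: hits raise reporter mRNA above DMSO so AC50 marks FXR activation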); conditions: HepG2 Attagene TRANS FXR-GAL4 reporter transcription
Sequence of Bile acid receptor (Homo sapiens) (Q96RI1 whole entry, looked up, the tested form may be a part): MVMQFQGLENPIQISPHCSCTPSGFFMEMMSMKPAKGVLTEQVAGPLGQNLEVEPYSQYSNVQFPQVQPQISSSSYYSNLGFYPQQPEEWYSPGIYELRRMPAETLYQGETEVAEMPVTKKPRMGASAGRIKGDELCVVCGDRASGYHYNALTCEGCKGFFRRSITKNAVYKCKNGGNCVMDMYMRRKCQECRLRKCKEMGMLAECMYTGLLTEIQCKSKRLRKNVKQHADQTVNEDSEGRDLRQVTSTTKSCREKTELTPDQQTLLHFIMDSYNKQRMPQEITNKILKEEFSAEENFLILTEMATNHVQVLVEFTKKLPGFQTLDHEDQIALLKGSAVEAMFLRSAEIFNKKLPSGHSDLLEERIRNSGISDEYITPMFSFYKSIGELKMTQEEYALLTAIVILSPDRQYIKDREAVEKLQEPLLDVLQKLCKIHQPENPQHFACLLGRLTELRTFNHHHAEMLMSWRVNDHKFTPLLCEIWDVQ
In short: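 Reporter transcripts from transfected HepG2 cells were measured 24 h after dosing, using RT-PCR with capillary electrophoresis of 6-FAM-labelled fragments. The read-out reflects activity of exogenous FXR-Gal4 chimera on GAL4-UAS units, with induction relative to DMSO.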

[17] = ATG_M_32_TRANS: Attagene TRANS-FACTORIAL HepG2 Assay for M32 Transcription Factor (Internal Marker) (AID 2282984; active = hit-call score of the fitted dose curve at least 0.9, where 1 is the maximum;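 note: transcript level of a background control reporter unit measured by RT-PCR and capillary electrophoresis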); conditions: HepG2 Attagene TRANS M32 internal marker reporter
In short: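 Cell-based TRANS-format assay in HepG2: exogenous chimeric GAL4 reporter units transiently expressed, compounds applied 24 h. Reporter mRNA detected by RT-PCR plus capillary electrophoresis; this readout is an internal background marker.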

[18] = biological target: Oxysterols receptor LXR-beta (Homo sapiens) (UniProt P55055); experiment: ATG_LXRb_TRANS: Attagene TRANS-FACTORIAL HepG2 Assay for human Liver X Receptor beta (LXRb) (AID 2282981; active = hit-call score of the fitted dose curve at least 0.9, where 1 is the maximum); conditions: HepG2 Attagene TRANS GAL4-LXRb reporter, mRNA
Sequence of Oxysterols receptor LXR-beta (Homo sapiens) (P55055 whole entry, looked up, the tested form may be a part): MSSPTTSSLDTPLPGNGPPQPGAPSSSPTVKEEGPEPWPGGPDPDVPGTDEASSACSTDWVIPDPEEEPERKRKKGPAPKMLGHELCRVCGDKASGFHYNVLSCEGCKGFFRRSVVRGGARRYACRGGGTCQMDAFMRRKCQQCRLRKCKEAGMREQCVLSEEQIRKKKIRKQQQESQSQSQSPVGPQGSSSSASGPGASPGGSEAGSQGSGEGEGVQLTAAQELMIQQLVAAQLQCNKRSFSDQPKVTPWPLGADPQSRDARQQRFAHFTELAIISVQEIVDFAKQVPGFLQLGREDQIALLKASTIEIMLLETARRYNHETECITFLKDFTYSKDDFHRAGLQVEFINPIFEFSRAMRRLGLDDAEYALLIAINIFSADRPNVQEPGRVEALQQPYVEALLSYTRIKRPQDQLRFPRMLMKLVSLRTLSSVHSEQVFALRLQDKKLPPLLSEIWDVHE
In short: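 After 24 h of chemical treatment, transfected HepG2 cells yield total RNA; reporter cDNA is PCR-amplified, FAM-labelled, HpaI-cut and run on capillary electrophoresis. Signal reflects chimeric LXRb-Gal4 activity on GAL4-UAS reporters.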

[19] = biological target: Nuclear receptor subfamily 4 group A member 2 (Homo sapiens) (UniProt P43354); experiment: ATG_NURR1_TRANS: Attagene TRANS-FACTORIAL HepG2 Assay for human Nuclear Receptor Related Protein 1 (NURR1) (AID 2282985; active = hit-call score of the fitted dose curve at least 0.9, where 1 is the maximum); conditions: HepG2 Attagene TRANS reporter, mRNA readout
In short: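 Measures transcriptional activation by an exogenous NR-Gal4 chimera in transfected HepG2 liver cells. After 24 h, reporter RNA is reverse-transcribed, amplified and resolved by capillary electrophoresis; DMSO defines baseline.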

[20] = biological target: human Peroxisome Proliferator-activated Receptor alpha (PPARa), PPARA (gene 5465) (UniProt Q07869); experiment: ATG_PPARa_TRANS: Attagene TRANS-FACTORIAL HepG2 Assay for human Peroxisome Proliferator-activated Receptor alpha (PPARa) (AID 2283001; active = hit-call score of the fitted dose curve at least 0.9, where 1 is the maximum;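 for AC50: potency for gain of reporter signal over DMSO so agonist or activator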)
Sequence of human Peroxisome Proliferator-activated Receptor alpha (PPARa), PPARA (gene 5465) (Q07869 whole entry, looked up, the tested form may be a part): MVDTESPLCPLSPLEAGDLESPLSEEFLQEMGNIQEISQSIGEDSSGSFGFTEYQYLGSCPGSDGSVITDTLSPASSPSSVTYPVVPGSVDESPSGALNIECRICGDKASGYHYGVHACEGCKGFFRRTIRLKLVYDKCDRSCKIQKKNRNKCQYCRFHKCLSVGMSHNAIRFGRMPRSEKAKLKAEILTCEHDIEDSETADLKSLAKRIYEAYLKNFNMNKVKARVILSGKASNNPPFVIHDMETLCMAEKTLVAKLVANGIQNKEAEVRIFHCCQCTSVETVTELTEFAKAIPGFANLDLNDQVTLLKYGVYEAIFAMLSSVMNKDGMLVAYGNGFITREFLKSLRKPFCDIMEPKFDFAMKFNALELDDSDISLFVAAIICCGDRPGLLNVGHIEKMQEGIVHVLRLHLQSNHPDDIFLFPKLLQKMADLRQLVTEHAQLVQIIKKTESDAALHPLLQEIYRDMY
In short: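 Transfected HepG2 cells treated with test chemical for 24 h. RNA isolated, reverse-transcribed with oligo(dT), PCR-amplified, FAM-labelled and HpaI-digested. Fragments sized by capillary electrophoresis; gain-of-signal fit relative to DMSO.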

Measured: AC50

c1ccc2n[nH]nc2c1
not listed: [16] | [17] | [18] | [19] | [20]
inactive: all other assays above

CC[C@H](NC(=O)c1cc(F)ccc1NS(=O)(=O)c1cccc2cccnc12)c1ccccc1
active: [9] 0.13 µM
not listed: [1] | [2] | [18] | [19] | [20]
inactive: all other assays above

NCc1cccc(C2CCN(C(=O)c3ccc(C#Cc4ccccc4F)o3)CC2)c1
active: [2] 8.2 µM | [8] 18.3 µM | [9] 1.76 µM | [10] 15.5 µM | [12] 15.6 µM | [13] 7.38 µM | [14] 15.8 µM | [15] 15.8 µM | [20] 0.909 µM
not listed: [1] | [16]
inactive: all other assays above

C[C@]12CC[C@@H]3c4ccc(O)cc4CC[C@H]3[C@@H]1CCC2=O
not listed: [1] | [11] | [19]
inactive: all other assays above

Cc1cccc2ccccc12
not listed: [1] | [2] | [19]
inactive: all other assays above

CCN(CC)C(=O)c1cc(S(=O)(=O)Cc2ccccc2)c(N2CCC(c3ccccc3)CC2)cc1N(CC)CCN(C)C
active: [9] 3.7 µM | [12] 32.2 µM | [13] 5.11 µM | [14] 12.9 µM | [15] 18.7 µM
not listed: [16] | [17] | [18] | [19] | [20]
inactive: all other assays above
